Compounds with a hit are over-represented: about 21% of the library has one in this group of screens.
TDP1 cell CPT: DT40-hTDP1 cell growth loss with CPT; chicken DT40 Tdp1-/-;hTDP1 cells + 20 nM CPT, ATP luminescence, 48 h; Potency, µM (doses to about 46.2 µM), inactives show at the highest dose activity change, negative = growth inhibition, usual class: inhibitors; actives 12% (n = 420,000); also: potency is read from the fitted curve at half-maximal effect; % is scaled to controls: 0 for no effect and ±100 for the full control effect; nearly all actives have a fitted effect of over 55% in size
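Chicken DT40 Tdp1-/- cells complemented with human TDP1, 400 cells/well, exposed to compounds plus 20 nM camptothecin for at least 48 h at 37 C; viability read as ATP content by CellTiter-Glo luminescence.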
IL1B secr inh: blocks inflammasome-driven IL-1 beta release | actives 4.7% (n = 360,000) | AID 743279 | THP-1 LPS/ATP IL-1B secretion, AlphaLISA, 16 h; active compounds read low | activity change, % at 57.5 µM; in the data active = activity change below about -50%; inconclusive = mostly about -30% to -49%; also: % is scaled to controls: 0 for no effect and ±100 for the full control effect
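THP-1 cells pretreated 1 hr with compounds (up to 57.5 uM final), then stimulated with LPS (250 ng/mL final) plus ATP (1.25 mM final); secreted IL-1B measured by AlphaLISA after 16 hr, decreased signal indicating inhibition.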
D3 ag: D3 dopamine receptor (human) agonism; max activation, %; P35462; actives 0.58% (n = 410,000); D3R DiscoveRx beta-arrestin cells, luminescence, 90 min; AID 652048; in the data active = max activation above about 30%; also: 0% is about no effect
Target sequence (P35462 whole entry, looked up): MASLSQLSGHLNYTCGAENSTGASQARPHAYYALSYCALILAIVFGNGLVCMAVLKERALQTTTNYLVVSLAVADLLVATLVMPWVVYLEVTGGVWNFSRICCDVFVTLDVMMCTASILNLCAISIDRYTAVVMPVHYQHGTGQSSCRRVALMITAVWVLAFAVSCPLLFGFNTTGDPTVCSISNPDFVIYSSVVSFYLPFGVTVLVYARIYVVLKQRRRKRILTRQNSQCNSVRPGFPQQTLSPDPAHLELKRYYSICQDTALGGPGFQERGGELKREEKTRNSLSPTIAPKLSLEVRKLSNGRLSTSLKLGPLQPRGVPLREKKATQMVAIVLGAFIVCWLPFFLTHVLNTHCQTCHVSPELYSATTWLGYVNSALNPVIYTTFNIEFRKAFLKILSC
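Agonist-mode cell screen: cells plated at 1500/well and incubated overnight at 37 °C, then exposed to library compounds for 90 min at 37 °C. Detection reagent was added for 30–60 min at room temperature, and luminescence was read.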
D3 antag: antagonists of human D3 dopamine receptor. P35462. D3R cells, DiscoveRx beta-arrestin luminescence, antagonist mode; active compounds read low. max response, negative = inhibition, %. actives 2.5% (n = 360,000). AID 652054; in the data active = max response below about -50%; inconclusive = no clear call, values can overlap the other calls; also: % is scaled to controls: 0 for no effect and ±100 for the full control effect
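Cells plated overnight at 1500 cells/well, then exposed to library compounds with dopamine controls for 90 minutes at 37 degrees C. DiscoveRx reagent added for 30–60 minutes at room temperature; luminescence read, quantitative HTS format.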
TDP1 cell noCPT: qHTS for Inhibitors of human tyrosyl-DNA phosphodiesterase 1 (TDP1): qHTS in cells in absence of CPT. DT40 Tdp1-/- hTDP1 cells, no CPT, ATP luminescence, 48 h. Potency, µM (doses to about 46.2 µM), for inactives: top-dose activity change, negative = growth inhibition, actives largely listed as inhibitors. actives 15% (n = 420,000). AID 686978, 2013; also: potency is read from the fitted curve at half-maximal effect; % is scaled to controls: 0 for no effect and ±100 for the full control effect; nearly all actives have a fitted effect of over 55% in size
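Chicken DT40 Tdp1-/- cells complemented with human TDP1, screened without camptothecin (DMSO vehicle only), 400 cells/well. Compounds pin-transferred, cells incubated at 37 °C for at least 48 hr. Growth read as ATP-dependent luminescence (CellTiter-Glo, 30 min at RT).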
ClpP mod: qHTS Assay for Activators of ClpP | actives 1.9% (n = 340,000) | purified B. subtilis ClpP, FRET peptide cleavage, 20 min | AID 651965, 2013 | Potency, µM (series often up to 57.5 µM), for the others: top-dose activity change, negative = active | ATP-dependent Clp protease proteolytic subunit (Bacillus subtilis (strain 168)), P80244; active = well fitted falling curve with a large enough effect; inconclusive = small, poorly fitted or top-dose-only effect; inactive = no such curve, though single readings can be large or run the other way; also: potency is read from the fitted curve at half-maximal effect; the source files actives as falling curves though it sought activators and does not explain the sign; nearly all actives have a fitted effect of over 65% in size
Target sequence (P80244 whole entry, looked up): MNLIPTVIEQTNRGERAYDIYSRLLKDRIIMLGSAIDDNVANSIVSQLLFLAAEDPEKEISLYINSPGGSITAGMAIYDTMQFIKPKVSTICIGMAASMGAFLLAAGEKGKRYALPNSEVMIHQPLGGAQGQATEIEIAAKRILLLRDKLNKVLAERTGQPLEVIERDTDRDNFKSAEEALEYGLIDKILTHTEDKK
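Purified B. subtilis ClpP, 10 microg/mL final in Tris/HCl pH8 with KCl, BSA, glycerol and Tween-20, cleaved an Abz/nitrotyrosine-quenched decapeptide. Fluorescence (ex 320, em 430) was read at 0 and 20 min at room temperature. Delta was normalized to 5.8 microM ADEP and DMSO/no-enzyme controls.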
* hit, by the source's call; ? = inconclusive; . = not tested or not shown; ! = not confirmed by another sample; [ ] = another dose, or the depositor's remark. Unless noted, calls follow the shape of the dose curve; as a rule, active = well fitted inhibition curve with a large enough effect; inconclusive = small, poorly fitted or top-dose-only effect; inactive = flat fitted curve, though single readings scatter.

SMILES	TDP1 cell CPT	IL1B secr inh	D3 ag	D3 antag	TDP1 cell noCPT	ClpP mod
Cc1cccc(NC(=O)c2cccc(NC(=O)Cc3cccs3)c2)c1	2%	-12	8	-3	-28%	.
CCOC(=O)Cc1c(C)nc2cc(-c3ccc(C(C)(C)C)cc3)nn2c1C	?	.	13	.	15µM*	4%
CN(C)c1nc(OCCNC(=O)COc2ccc(Cl)cc2Cl)nc(N2CCOCC2)n1	15µM*	19	3	33	13µM*	4%
COc1ccc(C(=O)Nc2cccc(S(=O)(=O)N3CCCC3)c2)cc1S(=O)(=O)N1CCOCC1	?	7	-5	-11	?	.
COc1ccc(/C=C(\C#N)C(=O)NCc2ccccc2)cc1	-1%	-20	3	48	5%	.
Cc1cc(C)c(NC(=O)COCc2cc(-c3cccs3)on2)c(C)c1	18µM*	.	-3	.	?	2%
CCOC(=O)C1CCN(S(=O)(=O)c2cn(C)cn2)CC1	-3%	15	-2	13	-1%	-1%
COc1ccc(C(=O)N2CCN(c3cccc(Cl)c3)CC2)cc1	?	-59*	2	3	16µM*	1%
COc1c(F)c(F)c(C(=O)Nc2ccc(N3CCN(Cc4ccccc4)CC3)cc2)c(F)c1F	16µM*	-9	-18	12	11µM*	-1%
CCOc1ccc(NC(=O)CN(C)C(=O)C2CCCO2)cc1OCC (configuration not stated)	4%	6	11	3	5%	21%
O=C(CCc1nc(-c2ccccc2F)no1)NC1CCCCCC1	?	20	-5	29	29µM*	-2%
O=C(COC(=O)c1cc2c(s1)CCCC2)Nc1ccc(Cl)cn1	-19%	28	-3	8	14%	0%
CCOc1ccc(-n2ccc(=O)c(C(=O)O)n2)cc1	7%	57	1	7	11%	.
COc1cccc(-c2nnc3sc(-c4cccs4)nn23)c1	15µM*	?	8	11	16µM*	-2%
Cc1ccc(NC(=O)COC(=O)c2ccc3c(c2)OCCO3)cc1S(=O)(=O)N1CCOCC1	0%	0	-3	4	?	.
Cc1ccc(-n2c(C)cc(/C=N/NC(N)=S)c2C)cc1	3.7µM*	34	-1	?	3.7µM*	-5%
Cc1noc(C)c1-c1cc(N2CCN(C)CC2)ncn1	-12%	.	.	.	-1%	.
CCOC(=O)/C(C#N)=C/c1cc2ccccc2nc1Cl	2.8µM*	56	9	15	4µM*	-1%
O=C(O)C(Nc1nc(C(F)(F)F)nc2ccccc12)c1ccccc1 (configuration not stated)	13%	1	2	1	18%	0%
COC(=O)C1=CN(c2ccc(OC)cc2)C(N)=C(C#N)C1c1ccc(OC)cc1 (configuration not stated)	10µM*	?	0	-7	?	-1%
COc1cccc(CN2CCC(C)(Oc3cccc(Cl)c3)C2)c1OC (configuration not stated)	?	12	-17	?	16µM*	-1%
CC(=O)N(C)c1ccc(N=Nc2c(C)[nH]n(C(N)=S)c2=O)cc1	-9%	-26	-3	-20	22%	0%
CCOc1ccc(NC(=O)/C(C#N)=C\c2ccc(-c3ccc(Cl)cc3)o2)cc1	?	.	8	.	10µM*	-4%
O=Nc1ccc(/C=C/c2ccnc3ccccc23)cc1	16µM*	.	.	.	8.9µM*	1%
O=C1C(=O)c2c(C(=O)c3ccccc3)coc2-c2ccccc21	3.3µM*	?	2	-25	2.1µM*	-2%
SMILES	TDP1 cell CPT	IL1B secr inh	D3 ag	D3 antag	TDP1 cell noCPT	ClpP mod
O=C(CSc1cn(CCNC(=O)c2c(F)cccc2F)c2ccccc12)Nc1ccc(F)cc1	?	.	9	.	16µM*	3%
COCCn1c(=O)c(-c2ccccc2)nc2cnc(Oc3ccc(OC)cc3)nc21	?	.	.	.	-19%	.
CCCCc1cc(C(=O)Cc2ccccn2)c(O)cc1O	-15%	45	-7	-10	?	-19%
COC(=O)C1=C(COc2ccccc2)NC(=O)NC1c1ccc2ccccc2c1 (configuration not stated)	?	-12	-10	0	23µM*	4%
NC(Cc1ccccc1)c1csc(Nc2ccc(C(=O)NCCO)cc2)n1 (configuration not stated)	?	-19	-6	-11	?	-19%
COc1ccc(S(=O)(=O)N2CC(O)C[C@H]2C(=O)OCC(=O)N2CCCCCC2)cc1 (some centres not stated)	-2%	1	10	8	-21%	.
CCCc1ncc(CN2CCCCC2C(=O)Nc2ccc(Oc3ccccc3)nc2)cn1 (configuration not stated)	-25%	9	-1	8	-21%	0%
COc1ccc(O)c(C(=O)N2CCC3(CC2)c2ccccc2[C@@H](NC(=O)c2ccccn2)[C@@H]3OC)c1	2%[9.04 µM]	.	.	.	-27%	.
COC(=O)C1=C(C)N(Cc2ccccc2)C(=NCc2cc(OC)c(OC)c(OC)c2)N[C@H]1c1ccc(Br)cc1	13µM*	?	16	25	18µM*	0%
O=C(COC(=O)c1cc(-c2ccc(Cl)s2)nc2ccccc12)NCc1ccco1	18µM*	-6	7	-2	16µM*	-3%
COc1ccccc1NC(=O)COc1coc(CN2CCN(c3ccccc3)CC2)cc1=O	-21%	-5	5	-11	-27%	-10%
COc1ccc(N2CCN(C(=O)CSc3ncnc4c3cnn4-c3ccccc3C)CC2)cc1	?	7	1	11	?	0%
CS(=O)(=O)Nc1cccc(-c2nc(Nc3ccccc3)c3ccccc3n2)c1	9.2µM*	.	.	.	4.6µM*	.
CCCc1cc(=O)oc2c3c(cc(OCC(=O)NCc4ccccn4)c12)OC(C)(C)CC3	23µM*	?	2	-6	?	5%

Screening results deposited in PubChem by National Center for Advancing Translational Sciences (NCATS).
